Screens as filed in PubChem.
DAX1 inh-1 = blocks DAX1 repression of SF-1 activated StAR promoter; inhibition, % at 6.8 µM; 370,000 tested, 1.1% active; HEK293T StAR-luciferase reporter, SF-1/DAX-1 repression relief; AID 652010;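 active = inhibition above the mean over all tested compounds plus 3 SD, cut at about 3.6% in these data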;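 also: higher inhibition means more luminescence from relief of DAX-1 repression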
DAX1 inh-2 = inhibits human nuclear receptor DAX1; HEK293 Gal4-DAX1 luciferase reporter, luminescence; AID 504766; 340,000 tested, 0.99% active; inhibition, % at 6.75 µM;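 active = inhibition above the mean over all tested compounds plus 3 SD, cut at about 4.2% in these data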;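 also: inhibition shows as a rise in luminescence from relieved DAX1 repression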
ssDAF12 agonist = activators of S. stercoralis DAF-12 nuclear receptor; 370,000 tested, 1% active; HEK293 ssDAF-12/GRIP1 lit1-tk-luc reporter, luminescence; % of 3 µM dafachronic acid response; activation, % at 6.8 µM;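 active = activation above the mean over all tested compounds plus 3 SD, cut at about 0.9% in these data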
AHR activator = human AHR activation; P35869; AHR-responsive luciferase reporter cells, luminescence; activation, % at 5 µM; 320,000 tested, 2.5% active; in the data active = activation above about 47%
Target sequence (P35869 whole entry, looked up): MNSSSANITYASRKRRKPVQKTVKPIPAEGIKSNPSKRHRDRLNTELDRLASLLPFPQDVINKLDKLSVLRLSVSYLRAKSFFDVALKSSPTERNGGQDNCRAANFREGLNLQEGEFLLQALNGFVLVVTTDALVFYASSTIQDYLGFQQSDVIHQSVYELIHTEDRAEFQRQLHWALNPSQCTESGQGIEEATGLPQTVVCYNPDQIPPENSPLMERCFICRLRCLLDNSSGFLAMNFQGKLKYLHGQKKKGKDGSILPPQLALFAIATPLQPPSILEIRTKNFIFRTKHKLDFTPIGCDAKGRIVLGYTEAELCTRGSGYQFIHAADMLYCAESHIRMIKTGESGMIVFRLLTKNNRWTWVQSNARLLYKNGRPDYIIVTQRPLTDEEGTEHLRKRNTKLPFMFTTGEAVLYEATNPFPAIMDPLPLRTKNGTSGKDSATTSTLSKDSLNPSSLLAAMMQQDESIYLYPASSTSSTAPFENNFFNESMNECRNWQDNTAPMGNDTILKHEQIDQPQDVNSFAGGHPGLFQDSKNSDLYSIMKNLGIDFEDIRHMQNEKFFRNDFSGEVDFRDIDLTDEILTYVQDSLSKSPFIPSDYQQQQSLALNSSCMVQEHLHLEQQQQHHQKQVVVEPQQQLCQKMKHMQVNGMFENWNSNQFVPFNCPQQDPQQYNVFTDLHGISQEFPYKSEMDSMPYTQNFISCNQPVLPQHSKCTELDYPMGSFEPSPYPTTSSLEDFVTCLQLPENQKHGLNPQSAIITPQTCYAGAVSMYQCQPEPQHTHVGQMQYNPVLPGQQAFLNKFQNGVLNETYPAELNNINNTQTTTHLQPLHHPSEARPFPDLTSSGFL
hcDAF12 agonist = H. contortus DAF-12 activation, primary screen | HEK293 hcDAF-12 lit1-tk-luc reporter, luminescence; 0% DMSO, 100% Δ7-dafachronic acid | activation, % at 6.8 µM | 370,000 tested, 1.4% active;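 active = activation above the mean of all tested compounds plus 3 SD, cut at about 5.5% in these data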
hgDAF-12 ag = agonists of H. glycines DAF-12 nuclear receptor; HEK293 GAL4-hgDAF12 UAS-luciferase reporter, agonist luminescence; normalized to butyrate control; activation, % at 6.8 µM; 370,000 tested, 1.8% active;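 active = activation above a cutoff set at the mean of all screened compounds plus 3 SD, cut at about 10% in these data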
DAX1 conf = confirmation of human DAX1 (NR0B1) inhibitors | inhibition, % at 6.8 µM | shares compounds with DAX1 inh-1 | AID 652134 | HEK293T StAR-promoter luciferase reporter, SF-1/DAX-1 repression | 2,400 tested, 87% active;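 active = inhibition above the average of every tested compound plus 3 SD, cut at about 3.8% in these data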;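 also: active compounds raise luminescence by relieving repression of the StAR reporter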
SF1 mutant ctr = nonselective inhibitor or artifact in SF-1 mutant DAX1 counter-screen; 2,400 tested, 78% active; shares compounds with DAX1 inh-1; HEK293 StAR-luciferase, SF-1 AF2 mutant, luminescence; inhibition, % at 6.8 µM; AID 652136;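 active = inhibition above the mean of all tested compounds plus 3 SD, cut at about 3% in these data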
A number is an active result; 0 = inactive; - = not tested or not shown. Hits are enriched below; roughly 5.7% of the tested compounds scored in any of these assays.

SMILES	DAX1 inh-1	DAX1 inh-2	ssDAF12 agonist	AHR activator	hcDAF12 agonist	hgDAF-12 ag	DAX1 conf	SF1 mutant ctr
CC1(C)CC(NC(=S)Nc2ccc([N+](=O)[O-])cc2)CC(C)(C)N1	0	0	0	0	0	0	-	-
CCCN1CCN(C(=O)c2cc3c(s2)-c2ccccc2OC3)CC1	5.4	0	0	0	0	0	9.9	5.2
CC(C)C[C@@H](CN1CCCC1CN1C(=S)NC[C@@H]1Cc1ccc(O)cc1)N1C[C@H](Cc2ccc(O)cc2)N(CC2CCCCCC2)C1=S (stereo partly specified)	6.3	0	0	-	0	0	0	0
O=C(CSc1nc2ccccc2c(=O)n1CCCO)NCc1ccccc1	0	0	0	0	0	0	-	-
CCOc1ccccc1Nc1nc(-c2sc(NC(=O)c3ccc([N+](=O)[O-])cc3)nc2C)cs1	-	-	-	0	-	-	-	-
COc1cc(C2CC(c3cccs3)=NN2C(=O)CCl)ccc1OC(F)F (stereo unspecified)	0	0	0	0	0	0	-	-
CCOC(=O)c1ccc(NC(=O)N2CCCCCC2)cc1	5.0	0	0	0	0	0	14	8.0
Cc1ccc(Cc2cnc(NC(=O)c3ccco3)s2)cc1	6.6	0	0	0	5.9	13.2	16.0	5.2
Cn1cccc1/C=C1\SC(=Nc2ccccc2)NC1=O	0	0	0	0	0	0	-	-
NC(=O)C1CCCN(C(=O)c2ccc(-c3cccc(Cl)c3Cl)o2)C1 (stereo unspecified)	5.6	0	0	-	0	0	9.2	4.8
COc1ccc(C=NN(C)C(=O)Nc2cccc(Cl)c2)cc1OC	0	-	0	-	0	0	-	-
O=[N+]([O-])c1ccc(Cc2cncc(O)c2)cc1	0	0	0	-	0	0	-	-
O=C(Nc1ccc(Cl)cc1)OC[C@@H]1CSCCS(=O)(=O)N1	5.0	-	0	-	0	0	0	0
O=C1N=c2ccccc2=C1c1sc(=S)n(Cc2ccccc2Cl)c1O	0	0	0	0	0	0	-	-
O=C(Cn1c(=O)n(CCC(=O)N2CCCCC2)c(=O)c2sccc21)NCc1ccccc1	0	0	0	0	0	0	-	-
Cc1ccccc1/C=N/Nc1ccnc2cc(Cl)ccc12	0	0	0	0	0	0	-	-
CC(=O)Nc1cccc(NC(=S)Nc2cccc(Cl)c2Cl)c1	0	0	0	0	0	0	-	-
CCCn1c(C)cc(C(=O)COC(=O)c2cc(=O)[nH]c3ccccc23)c1C	5.4	0	0	-	6.5	10.9	9.3	3.1
COc1ccc(-c2cc(C(=O)OC(C)C(=O)Nc3c(C)n(C)n(-c4ccccc4)c3=O)c3ccccc3n2)cc1 (stereo unspecified)	0	0	0	0	0	0	-	-
CCOc1ccc(C(=O)Nc2nnc(SCC(=O)NCC3CCCO3)s2)cc1 (stereo unspecified)	5.4	0	0	0	6.1	0	4.2	0
N[C@@H](Cc1ccccc1)C(=O)N1CCC(C(=O)NCC(=O)NCC(=O)O)CC1	0	0	0	0	0	0	-	-
COc1ccc(-c2cc3ccc(OCC(C)=O)cc3oc2=O)cc1	9.8	0	0	0	5.8	11	6.5	4.5
CC(C)C(=O)Nc1cc(S(=O)(=O)Nc2ccc(Cl)cc2)ccc1Cl	0	0	0	0	0	0	-	-
Cc1csc(NC(=O)c2cc(C)on2)n1	7.0	0	0	0	0	0	6.8	5.9
CC(C)[C@H](NC(=O)NCc1ccc(F)cc1)C(=O)O	0	0	0	0	0	0	-	-
SMILES	DAX1 inh-1	DAX1 inh-2	ssDAF12 agonist	AHR activator	hcDAF12 agonist	hgDAF-12 ag	DAX1 conf	SF1 mutant ctr
COc1cc(OC)cc(-c2c(-c3cccs3)c3cc(-c4ccc(C(N)=O)cc4)ccc3n2C)c1	0	0	0	0	0	0	-	-
CCCOc1ccccc1N/C(=N/c1nc(C)cc(C)n1)NC(=O)COc1ccc(OC)cc1	0	0	0	0	0	0	-	-
O=C1NC[C@H](Cc2ccccc2)N(CC2CCN(CCCC3CCCC3)CC2)C1=O	5.5	0	0	-	0	0	0	0
O=C(Cn1nnc(-c2cccs2)n1)N1CCOCC1	0	0	0	0	0	0	-	-
COc1ccccc1NC(=O)/C=C1\NC(=O)CS1	0	0	0	0	0	0	-	-
Cc1nc(C(=O)NCc2ccccc2)sc1C1(C)CC(c2ccccc2)=NO1 (stereo unspecified)	0	0	0	0	0	0	-	-
Cc1nnc(SCC(=O)Nc2nccs2)n1N	0	0	0	0	0	0	-	-
CC12C=CC(C)(C3C(=O)NC(=O)C31)C1C3C(=O)NC(=O)C3C12 (stereo unspecified)	0	-	0	-	0	0	-	-
O=C(NC1CCCCC1)C(=O)c1c[nH]c2ccccc12	6.5	0	0	0	0	0	8.5	5.5
N#Cc1ccc2sn(-c3ccccc3)c(=O)c2c1	7.9	0	0	-	0	11	5.1	3.5
Cn1c(=O)oc2cc(S(=O)(=O)N3CCC(C(=O)N4CCN(c5ccccc5)CC4)CC3)ccc21	0	0	0	0	0	0	-	-
CCCCn1nnnc1C1(C)CCC(=O)N1CC1CCCCC1 (stereo unspecified)	0	-	0	-	0	0	-	-
Cc1cccc(NC(=O)CSc2nc(=O)n3ccccc3n2)c1C	0	0	0	0	0	0	-	-
CCOc1cccc2cc(-c3csc(NC(=O)CCC(=O)NCCN4CCCCC4C)n3)c(=O)oc12 (stereo unspecified)	6.5	0	0	0	0	23	14	7.0
Cc1cc2oc(C(=O)Nc3nonc3C)c(C)c2cc1C	7.8	0	0	0	0	0	13	7.2
CN(C)C(=O)COc1ccc(Br)cc1	0	0	0	0	0	0	-	-
Nc1c(C(=O)C2CC2)sc2nc3c(cc12)CCC3	4.7	0	0	0	0	11	9.8	10.0
O=C(c1ccc(-c2ccccc2Cl)o1)N1CCC1	5.1	0	0	-	0	0	5.7	4.3
O=C(NCCc1ccccc1F)c1cc2ccccn2n1	5.0	-	0	-	0	13	16	5.2
Cc1ccc(-c2nc3ccc(Br)cn3c2Cc2ccsc2)cc1	4.7	-	1.1	-	0	20.6	8.6	5.8
O=C(Nc1nccs1)c1csc([C@H]2C[C@H](O)[C@@H](CO)O2)n1	4.9	-	0	-	0	0	5.9	3.0
CCOc1ccc(N/C(N)=N/c2nc(CSc3nnnn3-c3ccccc3)cc(=O)[nH]2)cc1	0	0	0	0	0	0	-	-
Cc1cc(NC(=O)c2ccco2)sc1C	4.5	0	0	0	5.7	0	6.4	4.5
COc1ccccc1Nc1nnc(SCC2CCCCO2)s1 (stereo unspecified)	5.7	0	0	0	6.0	11	4.5	0
CCCc1ccc2oc(C(=O)NCc3nnc(C)o3)c(C)c2c1	5.1	0	0	-	6.2	12	7.3	5.1
